# About 37,000 (12%) of roughly 300,000 compounds were called active. Cut-off read from the data, not from the text of the source: active = max response mostly above about 13% (no sharp cut-off); inactive = mostly below about 14%. The list comes from a sample in which actives are over-represented; it also holds similar structures and randomly drawn compounds.
# Assay: Cycloheximide Counterscreen for Small Molecule Inhibitors of Shiga Toxin; note: read at 38.3 µM for the half of the compounds with a filed dose; 0% is about no effect
# Conditions: cell reporter, cycloheximide protein synthesis inhibition counterscreen; stronger effect = higher value
row,SMILES,max response
1,CC(=O)Nc1ccc(NC(=O)[C@@H](NC(=O)c2cccc(C)c2)C(C)C)cc1,-5.14% (inactive)
2,O=c1[nH]nc(SCCS(=O)(=O)c2ccc(F)cc2)n1-c1ccccc1C(F)(F)F,-1.24% (inactive)
3,O=c1cc(-c2ccc(O)cc2)oc2c([C@@H]3O[C@H](CO)[C@@H](O)[C@H](O)[C@H]3O)c(O)cc(O)c12,-8.35% (inactive)
4,COc1ccc([N+](=O)[O-])cc1N(CC(O)Cn1nnc2ccccc21)S(=O)(=O)c1ccc(C)cc1 (centres undefined),10.2% (inactive)
5,COc1ccccc1NC(=O)C1CCN(C(=O)c2ccc(C(C)(C)C)cc2)CC1,-1.21% (inactive)
6,Cc1ccc(NC(=O)CSc2nnc(CNC(=O)c3ccccc3F)o2)cc1Cl,7.13% (inactive)
7,CCCNC(=O)c1cnc(-c2ccccc2)nc1-c1ccccc1,-6.13% (inactive)
8,O=C(N/N=C/c1ccccn1)C12CC3CC(CC(C3)C1)C2,14.7% (active)
9,NS(=O)(=O)c1ccc(NC(=S)N2CCCC2)cc1,-1.21% (inactive)
10,CS(=O)(=O)c1sc(C(=O)NC(=S)Nc2ccc(OC(F)(F)F)cc2)c2c1C=CCC2,1.1% (inactive)
11,COc1ccccc1OCC(O)CN1CCOCC1 (centres undefined),-1.33% (inactive)
12,Fc1ccc(-c2ccc(-c3nn4c(-c5ccco5)nnc4s3)o2)cc1,12.8% (active)
13,OCCC1CN(Cc2cnc(-c3ccccc3)s2)CCN1CCc1ccccc1 (centres undefined),-2.01% (inactive)
14,COc1cc(CN2CCCN(C)CC2)c([N+](=O)[O-])cc1OC,-2.2% (inactive)
15,CN(CCO)c1ccc(/C=N/Nc2nncc3ccccc23)cc1,26.2% (active)
16,CC(OC(=O)c1ccccc1N1C(=O)C2C3CCC(C3)C2C1=O)C(=O)c1ccccc1 (centres undefined),-0.595% (inactive)
17,O=C(O)C1CCN(C(=O)c2cc(F)cc3c2OCOC3)CC1,-2.01% (inactive)
18,CN(Cc1ccccc1)C(=O)c1ccc(NC2=NC3CS(=O)(=O)CC3S2)cc1 (centres undefined),0.883% (inactive)
19,COc1ccc(Cc2cc(-c3ccc(F)cc3)n[nH]c2=O)cc1,16.2% (active)
20,Cc1sc2ncn(CC(=O)NCCCC(=O)NCc3ccc(F)cc3)c(=O)c2c1C,-1.09% (inactive)

row,SMILES,max response
1,O=C(O)CCCC(=O)Nc1ccc(Oc2cccc(C(F)(F)F)c2)nc1,5.78% (inactive)
2,COc1cccc(/C(C)=N/Nc2ncc(Cl)cc2Cl)c1,41.6% (active)
3,Cc1cc(C)nc(NC(=O)/C=C/c2ccc(Cl)cc2)n1,17.8% (active)
4,CCCN1C2CCCC1CC(NC(=O)c1cccc(OC)c1)C2 (centres undefined),0.249% (inactive)
5,CN(C)CCn1c(=S)[nH]c2ccc(Cl)cc2c1=O,-5.79% (inactive)
6,COc1cccc(NC(C)=[N+](C)CCNS(=O)(=O)c2ccc(Cl)cc2)c1,43.4% (active)
7,CCO[C@H]1OC(C(=O)Nc2ccccc2)=C[C@@H](C2CC2)[C@@H]1CCCO,-1.4% (inactive)
8,Cc1ccc(Sc2cc(C(=O)c3ccccc3C(=O)O)ccc2[N+](=O)[O-])cc1,-4.78% (inactive)
9,Cc1nn(-c2ccccc2)c(C)c1C(=O)OCC(=O)NC(=O)NC1CCCCC1,2.3% (inactive)
10,CCn1c(SCC(=O)Nc2nccs2)nnc1-c1ccco1,-4.57% (inactive)
11,O=C(CSc1ncn[nH]1)Nc1nc(-c2cccc([N+](=O)[O-])c2)cs1,2.28% (inactive)
12,COc1cc(C(=S)N2CCOCC2)cc(OC)c1OC(=O)c1ccc([N+](=O)[O-])cc1[N+](=O)[O-],3.8% (inactive)
13,Cc1cccc(NC(=O)N2CCCCCC2)c1C,8.83% (inactive)
14,COCCn1c(SCC(=O)c2[nH]c(C)c(C(C)=O)c2C)nc2ccccc2c1=O,-3.66% (inactive)
15,CCN(c1cccc(C)c1)S(=O)(=O)c1ccc(-c2coc(C)n2)cc1,-4.01% (inactive)
16,O=c1oc(-c2ccccc2NS(=O)(=O)c2ccc(Cl)cc2)nc2ccccc12,-0.333% (inactive)
17,COCCCn1c(-c2cccs2)nc2nc3ccccc3nc21,8.97% (inactive)
18,CN(C(=O)CSc1nc(C2CC2)nc2ccccc12)c1nc(-c2ccccc2)cs1,4.58% (inactive)
19,CCC(=O)N1c2ccc(S(=O)(=O)CCC(=O)N3CCN(c4ccccc4)CC3)cc2CC1C (centres undefined),-1.91% (inactive)
20,O=C(O)c1ccc(/C=N/NC(=O)c2ccc(Br)cc2)cc1,-2.33% (inactive)

row,SMILES,max response
1,COc1cccc(Nc2nnc(SCC(=O)N3CC(C)OC(C)C3)s2)c1 (centres undefined),6% (inactive)
2,O=C(NCc1ccccc1)C(c1cccnc1)N(C(=O)c1csnn1)c1ccc(F)cc1 (centres undefined),-4.58% (inactive)
3,CN1CCN(NC(=O)Nc2ccc(Br)cc2)CC1,24.2% (active)
4,CC(=O)c1ccc2c(ccc3ccccc32)c1,67.2% (active)
5,Cc1cc(C)n2nc(SCC(=O)NC(=O)NCc3ccco3)nc2n1,3.86% (inactive)
6,CCC(=O)Nc1ccc(C(=O)Nc2ccc3c(c2)C(=O)N(CC2CCCO2)C3=O)cc1 (centres undefined),-2.89% (inactive)
7,COCCCNC(=S)NCCNc1nc2cc(C)c(C)cc2cc1C#N,26% (inactive)
8,CN1CCN(S(=O)(=O)c2cccc(C(=O)N3CCc4ccccc43)c2)CC1,-1.65% (inactive)
9,O=C(Nc1ccccc1C(=O)N1CCOCC1)c1ccc(CSc2ccccc2)cc1,-0.894% (inactive)
10,Cc1nn2c(NCCN(C)C)c3c(nc2c1-c1ccccc1)CCC3,-2.49% (inactive)
11,CCN1CCN(CCNC(=O)c2ccc3c(c2)NC(=O)/C(=C\c2ccc(OC)c(OC)c2)S3)CC1,1.31% (inactive)
12,COC(=O)c1sc2ncccc2c1OCc1ccc(Cl)cc1Cl,4.4% (inactive)
13,Cc1cc(C)c2nc3nc(C)cc(C)c3c(N)c2c1,15.1% (active)
14,O=C(Cn1cnc2c(cnn2-c2ccccc2)c1=O)NCc1ccccc1,20.7% (active)
15,O=C(CSc1ncnc2c1cnn2CCc1ccccc1)Nc1ccc(F)cc1,2.37% (inactive)
16,COc1ccc(Nc2cc(Sc3ccc(OC)cc3)ncn2)cc1,12.3% (inactive)
17,Cc1cc(C)cc(NC(=O)C2CCCN2S(=O)(=O)c2cccc3cccnc23)c1 (centres undefined),0.222% (inactive)
18,Cc1ccc(S(=O)(=O)N(CC(=O)NCc2ccco2)c2ccccc2C)cc1,-4.61% (inactive)
19,CCOC(=O)c1csc(NC(=O)Nc2cccc(OC)c2)n1,15% (active)

# Source: PubChem BioAssay AID2314 (National Center for Advancing Translational Sciences (NCATS), 2010)
